Source: PubChem (several laboratories)
Compounds with a hit are over-represented: about 2% of the library has one in this group of screens.
PG9 Ab binder: small molecules binding HIV-1 gp120 antibody PG9. 360,000 compounds, 0.43% hits. inhibition, % at 6.7 µM. TR-FRET gp120-PG9 antibody binding; in the data active = inhibition above about 8.5%
VLA-4 inh: inhibition in a human VLA-4 binding assay; AID 2557; VLA-4 expressing cells, ligand binding flow cytometry; inhibition, % (about 7 µM as worked out from the volumes in the protocol); 330,000 compounds, 0.2% hits; P13612; in the data active = inhibition above about 50%
Target sequence (P13612 whole entry, looked up): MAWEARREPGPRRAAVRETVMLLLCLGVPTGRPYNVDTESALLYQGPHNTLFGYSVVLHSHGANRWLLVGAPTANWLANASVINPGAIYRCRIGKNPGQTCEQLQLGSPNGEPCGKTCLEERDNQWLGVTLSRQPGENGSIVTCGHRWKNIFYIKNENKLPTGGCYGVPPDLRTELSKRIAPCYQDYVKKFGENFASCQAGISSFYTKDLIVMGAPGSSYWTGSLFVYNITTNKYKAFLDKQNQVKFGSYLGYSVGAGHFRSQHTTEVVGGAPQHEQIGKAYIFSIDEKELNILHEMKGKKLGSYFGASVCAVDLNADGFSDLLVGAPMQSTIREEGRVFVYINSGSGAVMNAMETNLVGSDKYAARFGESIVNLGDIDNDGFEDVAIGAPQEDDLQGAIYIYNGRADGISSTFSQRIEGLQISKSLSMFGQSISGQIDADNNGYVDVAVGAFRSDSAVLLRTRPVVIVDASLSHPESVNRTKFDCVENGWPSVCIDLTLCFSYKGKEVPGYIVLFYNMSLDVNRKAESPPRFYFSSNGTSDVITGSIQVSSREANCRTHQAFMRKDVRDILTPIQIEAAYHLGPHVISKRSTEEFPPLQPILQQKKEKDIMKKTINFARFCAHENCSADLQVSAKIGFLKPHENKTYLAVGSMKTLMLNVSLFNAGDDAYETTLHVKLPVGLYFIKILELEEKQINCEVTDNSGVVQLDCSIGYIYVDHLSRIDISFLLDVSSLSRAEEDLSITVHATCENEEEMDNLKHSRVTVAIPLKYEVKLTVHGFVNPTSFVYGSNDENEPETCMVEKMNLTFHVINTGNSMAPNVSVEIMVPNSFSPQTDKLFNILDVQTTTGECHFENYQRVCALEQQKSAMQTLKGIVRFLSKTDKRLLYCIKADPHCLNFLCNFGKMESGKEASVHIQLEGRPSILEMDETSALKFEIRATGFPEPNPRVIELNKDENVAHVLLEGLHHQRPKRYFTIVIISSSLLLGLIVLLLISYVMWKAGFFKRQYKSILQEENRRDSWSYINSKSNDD
Rev-erbA mod: modulates human Rev-erb alpha binding to DNA; P20393; AID 1259318; Rev-erbα–FITC-DNA binding, fluorescence polarization, 90 min; activity, % at 10 µM; 370,000 compounds, 0.79% hits;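 active = activity above about 14%, limit read from the data; passing the limit was not always enough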;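 also: 0% = DMSO wells with 35 nM protein and 100% = DMSO wells with 750 nM protein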
ABCB6 inh MLPCN: inhibitors of human ABC transporter ABCB6 | K562-ABCB6 porphyrin accumulation, flow cytometry, 1 h; hits give low values | fluorescence ratio to DMSO, % at 10 µM | AID 602162 | 360,000 compounds, 0.19% hits;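 active = fluorescence ratio to DMSO below 75%, the collection mean minus 3 SD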;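 also: signal is porphyrin accumulated inside mitochondria; 100% equals median channel fluorescence of DMSO control wells; lower ratio means ABCB6 inhibition with less porphyrin fluorescence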
Exocytosis inh: blocks lytic granule exocytosis. 360,000 compounds, 0.66% hits. AID 651702. inhibition, % at 10 µM. TALL-104 LAMP-1 surface exposure, flow cytometry; cells stimulated with thapsigargin and PMA;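 active = inhibition above about 55%, limit read from the data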
PG9 binder conf: confirmation of small molecules binding HIV-1 gp120 antibody PG9. shares compounds with PG9 Ab binder. TR-FRET PG9 antibody binding, biochemical. inhibition, % at 6.7 µM. 1,500 compounds, 90% hits. AID 651571; in the data active = inhibition above about 9%
PGV04 Ab binding: PGV04 control antibody binding, counter-screen; shares compounds with PG9 Ab binder; TR-FRET PGV04 antibody-gp120 binding, biochemical; inhibition, % at 6.7 µM; 1,500 compounds, 95% hits; AID 651604; in the data active = inhibition above about 9.5%
PG9 bind DR: small molecules binding HIV-1 gp120 antibody PG9; IC50, µM; AID 651848; shares compounds with PG9 Ab binder; TR-FRET PG9 antibody-gp120 binding inhibition; 95 tested, under 10 active; in the data active = IC50 below about 10 µM
PGV04 binding DR: counter-screen for PG9 binders: binding to control antibody PGV04; 95 compounds, 20% hits; TR-FRET binding to control antibody PGV04; AID 651937; IC50, µM; shares compounds with PG9 Ab binder
PG126 binding DR: counter-screen for PG9 binders: binding to control antibody PG126; shares compounds with PG9 Ab binder; TR-FRET binding to antibody PG126, counterscreen; IC50, µM; 95 compounds, 20% hits
Active calls of the source: *. Rule as the data show it, unless noted: active = IC50 below about 9 µM; inactive = the rest.

COCCNC(=O)c1c[nH]c2ccc(S(=O)(=O)Nc3ccc(F)cc3F)cc2c1=O was read as PG9 Ab binder 9.3*, VLA-4 inh 8.1, Rev-erbA mod -6.6, ABCB6 inh MLPCN 93.0, Exocytosis inh 0.0, PG9 binder conf 21.9*, PGV04 Ab binding 21.6*, PG9 bind DR >67, PGV04 binding DR >67 and PG126 binding DR >67.
Screening COc1nc(-c2ccccc2)cc(C(F)(F)F)n1 returned PG9 Ab binder -0.3, VLA-4 inh 2.9, Rev-erbA mod -1.4, ABCB6 inh MLPCN 91.0 and Exocytosis inh 3.3.
Screening CSc1ccccc1-c1n[nH]c(=S)o1 returned PG9 Ab binder 35.1*, Rev-erbA mod -2.9, ABCB6 inh MLPCN 103.0, Exocytosis inh 1.1, PG9 binder conf 39.6* and PGV04 Ab binding 51.7*.
O=C1C=Cc2cccc3ccc(O)c1c23 was read as PG9 Ab binder 15.6*, Rev-erbA mod -6.1, ABCB6 inh MLPCN 112.0, Exocytosis inh 4.8, PG9 binder conf 19.7* and PGV04 Ab binding 25.7*.
COC(=O)c1ccc(OCC(=O)Nc2nn(-c3ccccc3)nc2C(N)=O)cc1 was read as PG9 Ab binder 12.4*, VLA-4 inh -12.0, Rev-erbA mod 14.7, ABCB6 inh MLPCN 100.0, Exocytosis inh -2.1, PG9 binder conf 29.6* and PGV04 Ab binding 34.0*.
Cc1ccccc1-c1n[nH]c(=S)o1 was read as PG9 Ab binder 34.5*, VLA-4 inh -3.8, ABCB6 inh MLPCN 98.0, Exocytosis inh -1.0, PG9 binder conf 35.1* and PGV04 Ab binding 46.9*.
CC1(C(=O)NS(=O)(=O)c2ccccc2Cl)CCN1C(=O)CCc1ccc(Cl)cc1Cl (stereo not drawn) was read as PG9 Ab binder 0.1, Rev-erbA mod 2.8, ABCB6 inh MLPCN 97.0 and Exocytosis inh -5.5.
For CCN(c1ccccc1)S(=O)(=O)c1ccc2[nH]cc(C(=O)N3CCOCC3)c(=O)c2c1 the results were PG9 Ab binder 9.1*, VLA-4 inh 3.4, Rev-erbA mod -5.6, ABCB6 inh MLPCN 115.0, Exocytosis inh 0.5, PG9 binder conf 8.1 and PGV04 Ab binding 9.9*.
N#C/C(=C(/O)COC(=O)COc1cccc(Br)c1)c1nc2ccccc2[nH]1 was read as PG9 Ab binder 12.2*, VLA-4 inh 1.0, Rev-erbA mod 7.1, ABCB6 inh MLPCN 104.0, Exocytosis inh -2.2, PG9 binder conf 19.2* and PGV04 Ab binding 31.4*.
Cc1ccc(-c2nn(-c3ccccc3)cc2C=C2C(=O)CC(C)(C)CC2=O)cc1 was read as PG9 Ab binder 0.0, VLA-4 inh 4.9, Rev-erbA mod -3.0, ABCB6 inh MLPCN 105.0 and Exocytosis inh 52.1.
CCOC(=O)N1CCN(C(=O)C[C@H]2C[C@@]3(C(=O)OC)C(=C[C@H](COCc4ccccc4)O[C@@H]3C)N(CCc3ccc(OC)c(OC)c3)C2=O)CC1 was read as Rev-erbA mod 2.1.
O=C(Nc1ccc(F)cc1)c1cc(-c2ccccn2)nc2c(Cl)cccc12 was read as PG9 Ab binder 18.5*, VLA-4 inh -6.6, Rev-erbA mod 4.9, ABCB6 inh MLPCN 93.0, Exocytosis inh -3.9, PG9 binder conf 32.6* and PGV04 Ab binding 69.2*.
For CCC1(O)C(=O)OCc2c1cc1n(c2=O)Cc2cc3cc(O)ccc3nc2-1 (stereo not drawn) the results were PG9 Ab binder 19.3*, Rev-erbA mod -0.4, ABCB6 inh MLPCN 101.0, Exocytosis inh 4.2, PG9 binder conf 15.7* and PGV04 Ab binding 31.5*.
For COCCNC(=O)c1c[nH]c2ccc(S(=O)(=O)Nc3ccccc3F)cc2c1=O the results were PG9 Ab binder 9.6*, VLA-4 inh -6.6, Rev-erbA mod -0.8, ABCB6 inh MLPCN 96.0, Exocytosis inh -7.3, PG9 binder conf 22.2* and PGV04 Ab binding 23.0*.
N#CCCSc1ncnc2c1oc1ccccc12 was read as PG9 Ab binder 20.2*, VLA-4 inh -2.9, Rev-erbA mod 1.5, ABCB6 inh MLPCN 100.0, Exocytosis inh -7.1, PG9 binder conf 46.1* and PGV04 Ab binding 57.3*.
Screening N#CC(C#N)=C1C=C2C=C(N3CCCCC3)CCC2CC1 (stereo not drawn) returned VLA-4 inh inactive.
CN(Cc1ccc(F)cc1)C(=O)C(c1ccccc1)c1ccccc1 was read as PG9 Ab binder -0.6, VLA-4 inh 3.5, Rev-erbA mod 0.8, ABCB6 inh MLPCN 93.0 and Exocytosis inh 46.4.
`CCN(C)C(=O)CNc1nnnn1-c1ccccc1` gave Rev-erbA mod 0.9.
For COCCCNC(=O)C[C@H]1C[C@@]2(C(=O)OC)C(=C[C@H](COCc3ccccc3)O[C@@H]2C)N(CCc2ccc(OC)c(OC)c2)C1=O the results were Rev-erbA mod -6.6.
Screening CC1(C)Cc2c(C#N)c(SCC(=O)c3ccccc3)nc(N3CCOCC3)c2CO1 returned PG9 Ab binder 41.5*, VLA-4 inh 7.7, Rev-erbA mod -5.4, ABCB6 inh MLPCN 96.0, Exocytosis inh -4.5, PG9 binder conf 9.3* and PGV04 Ab binding 86.0*.
For O=C(Cn1cnc2ccccc2c1=O)Nc1nc2ccccc2s1 the results were PG9 Ab binder 17.9*, VLA-4 inh -0.5, Rev-erbA mod 2.8, ABCB6 inh MLPCN 103.0, Exocytosis inh -0.6, PG9 binder conf 21.2* and PGV04 Ab binding 28.1*.
`CC(=O)c1sc2c(c1OC(=O)c1ccc(Cl)cc1Cl)c(=O)n(-c1ccccc1)c(=S)n2-c1ccccc1` gave PG9 Ab binder 7.5, VLA-4 inh 5.0, Rev-erbA mod 2.5, ABCB6 inh MLPCN 98.0 and Exocytosis inh 10.4.
Screening CCOC(=O)C1CCN(C(c2cc3c(C)ccc(C)c3[nH]c2=O)c2nnnn2C2CCCCC2)CC1 (stereo not drawn) returned PG9 Ab binder -0.1, VLA-4 inh -10.3, Rev-erbA mod 3.5, ABCB6 inh MLPCN 98.0 and Exocytosis inh 6.6.
For CCCN(CCC)Cc1cc(=O)oc2ccccc12 the results were PG9 Ab binder 0.9 and Rev-erbA mod 0.8.
Screening Cc1nc(SCCC(=O)O)c2ccccc2n1 returned PG9 Ab binder 22.5*, VLA-4 inh -4.4, ABCB6 inh MLPCN 102.0, Exocytosis inh -2.6, PG9 binder conf 18.6* and PGV04 Ab binding 24.5*.
